Experimental data published in PubChem BioAssay AID2066 (NMMLSC, 2009).
Screen size: about 320,000 compounds; about 50 (0.02%) were called active.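 How the source made its calls: active means GFP response relative to DMSO above a set limit, near screen average plus 3 SD (cut at about 150% in these data); inconclusive means fewer than 70 cells counted for the yeast strain; inactive means the rest.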 For the sample, actives were picked, then their nearest neighbours and some compounds at random.

Assay: yeast AGP1-GFP level changes, GLN3 branch – cell-based, multiplex flow cytometry, S. cerevisiae, MLPCN library, primary screen (AID 2066);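 further: median GFP channel fluorescence of the gated AGP1 strain per well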
Details: 3 h, at 10 µM, active compounds read high, GFP as percent of DMSO wells

GFP response vs DMSO, inactive:
O=C1CCC/C=C/C[C@@H](CC(=O)N(CCO)Cc2ccccc2)C(=O)NC[C@H](c2ccccc2)O1 96.8%
Cc1cccc(CSc2nc3c(c(=O)n2C)SCC3)c1 91.2%
Cc1cc(C)cc(OCC(=O)OCC(=O)NC2CCCC2)c1 87.5%
CN(C)C(CNC(=O)c1ccc(OCc2cn3ccccc3n2)cc1)c1ccco1 (stereo not given) 97.7%
COc1ccccc1N(CC(=O)Nc1ccc(C(F)(F)F)cc1)S(C)(=O)=O 109%
O=C(c1cccc(F)c1)N1CCN(c2ccc([N+](=O)[O-])c3cccnc23)CC1 90.5%
O=c1cc(Cl)c2ccccc2n1-c1ccccc1 103%
COc1ccc(/C(C)=N/N2CCOCC2)c(O)c1 104%
CCn1cc(C(=O)Nc2cc(C)ccc2C)c(=O)c2ccc(C)nc21 108%
Cc1c(Cl)c([N+](=O)[O-])nn1Cc1ccc(C(=O)N/N=C\c2cc(Cl)ccc2O)o1 99.4%
CSc1ccc(S(=O)(=O)NCC(=O)OCC(=O)NC2(C#N)CCCCC2)cc1[N+](=O)[O-] 108%
C=CCNC(=S)/N=c1/ccccn1Cc1ccccc1 108%
O=C(Nc1cc(S(=O)(=O)N2CCOCC2)ccc1N1CCOCC1)c1c(F)cccc1Cl 103%
O=C(O)CCCCOn1ccnc1 91.2%
COc1cccc(C(=O)Nc2cc3c(cc2Br)OCCCO3)c1 92%
CC(=O)C[C@H](O)CC(=O)[C@@H]1OC(=O)[C@@H](C)C/C=C\Cc2ccccc21 98.2%
O=C(OCC(=O)N1CCCCCC1)c1cnc(Cl)c(Cl)c1 97.1%
CC1CN(C(=O)c2cc(COc3c(F)cccc3F)on2)CCN1C (stereo not given) 102%
CCCN(CC1CC1)C(=O)COC(=O)c1ccc(C)cc1O 99.2%
CCOC(=O)C(C)n1cnc2scc(-c3ccc(C)c(C)c3)c2c1=O (stereo not given) 93.8%
Cc1ccc(NC(=O)CSc2nn3c(=O)c(C)nnc3s2)cc1Cl 93.9%
Cc1ccc2c(c1)NC(=O)[C@@]1(C)[C@@H](c3ccccc3)[C@H]3COc4ccc(Cl)cc4[C@@H]3N1C2=O 98.7%
CCOC(=O)N1CCC(NC(=O)CN2C(=O)COc3ccc(C(C)(C)C)cc32)CC1 88.7%
CC(C)Cc1nn2c(=O)cc(O)nc2s1 106%
COC(=O)c1sccc1-n1cccc1C(=O)C(=O)N1CCCCC1 92.6%
C#CCO[C@@H]1C[C@H](n2cnc3c(=O)[nH]c(NC(=O)C(C)C)nc32)O[C@@H]1CO 87.2%
S=c1nc2ccccc2c2nc(-c3cccnc3)[nH]n12 102%
CCOc1ccc(C2NC(=S)NC3=C2CCc2ccccc23)cc1 (stereo not given) 103%
CC(=O)c1c(C)[nH]c(C(=O)COc2ccc3c(C)cc(=O)oc3c2)c1C 110%
O=C(Nc1cccc(S(=O)(=O)N2CCCC2)c1)c1cncc(Br)c1 106%
